The nature of test [1]: compound effects on lung adenocarcinoma cell viability – A549, calcein-AM fluorescence, 48 h, basal, profiling panel (AID 1162). Also: test concentration not given here. The note with it: higher = more signal.
Test [2] is described as follows: compound effects on differentiated 3T3-L1 adipocyte viability – cell-based, 3T3-L1 adipocytes, calcein-AM fluorescence, 48 h, basal, profiling panel (AID 1163). Also: test concentration not given here. The conditions noted are these: 3T3-L1 adipocytes viability, higher = more signal.
Test [3] can be described thus: compound effects on hepatocellular carcinoma cell viability – HepG2, calcein-AM fluorescence, 48 h, basal, profiling panel (AID 1164). Also: test concentration not given here. The conditions noted are these: higher = more signal.
The nature of test [4]: compound effects on multiple myeloma cell viability – MM1S, calcein-AM fluorescence, 48 h, basal, profiling panel (AID 1165). Also: test concentration not given here. The conditions noted are these: higher = more signal.
The nature of test [5]: calcein-AM signal in unstimulated myeloma cells – cell-based, calcein-AM fluorescence, 48 h, PK04 Diversity Set, profiling panel (AID 1166).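 Also: cells grown under basal conditions without added stimulus; test concentration not given here.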 The note with it: RPMI8226 myeloma viability, higher = more signal.
A short description of test [6]: JC-1 mitochondrial signal, unstimulated HepG2 cells – cell-based, JC-1 fluorescence, 24 h, 100 nL compound, profiling panel (AID 1167). Also: test concentration not given here. The note with it: HepG2 mitochondrial potential, higher = more signal.
A short description of test [7]: JC-1 mitochondrial signal, unstimulated adipocytes – cell-based, JC-1 fluorescence, 3T3-L1 adipocytes, 24 h, 100 nL compound, profiling panel (AID 1168). Also: test concentration not given here. The conditions noted are these: JC-1 mitochondrial fluorescence, higher = more signal, called active from +8 up or from −8 down.
A short description of test [8]: JC-1 mitochondrial signal, unstimulated myeloma cells – cell-based, JC-1 fluorescence, RPMI8226, 24 h, 100 nL compound, profiling panel (AID 1169). Also: test concentration not given here. The note with it: JC-1 mitochondrial potential fluorescence, higher = more signal.
Test [9] in a line: JC-1 mitochondrial signal, unstimulated MM1S myeloma – cell-based, JC-1 fluorescence, 24 h, 100 nL compound, profiling panel (AID 1170). Also: test concentration not given here. The conditions noted are these: MM1S mitochondrial potential, higher = more signal.
Test [10] is described as follows: resazurin metabolic signal in A549 cells – cell-based, resazurin fluorescence, 24 h, PK04 Diversity Set, profiling panel (AID 1171). Also: test concentration not given here. The note with it: A549 viability, higher = more signal, called active from +8 up or from −8 down. (The colour change of resazurin is a common sign of viable cells or microbes.)
Test [11] can be described thus: resazurin metabolic signal in HepG2 cells – cell-based, resazurin fluorescence, 24 h, PK04 Diversity Set, profiling panel (AID 1172). Also: test concentration not given here. The conditions noted are these: HepG2 viability, higher = more signal.
Test [12] is described as follows: budding yeast growth changes without added modifier – OD600, strain BY4716, 24 h, basal condition, primary screen (AID 1173). The conditions noted are these: S. cerevisiae BY4716 growth, OD600, 24 h; higher = more signal, called active from +8 up or from −8 down.
Test [13] can be described thus: viability profiling in MM1S myeloma cells – cell-based, resazurin fluorescence, basal, 24 h, PK04 Diversity Set, profiling panel (AID 1174). Also: test concentration not given here. The note with it: higher = more signal, called active from +8 up or from −8 down.
In test [14] the target is Dihydroorotate dehydrogenase (quinone), mitochondrial (Plasmodium falciparum (isolate 3D7)) (UniProt Q08210). Kind of test: inhibition of P. falciparum DHODH – biochemical, C-terminal His tag, absorbance 600 nm, primary screen (AID 1175).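 Also: recombinant parasite enzyme with a five histidine tag at its C terminus; test concentration not given here.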 The conditions noted are these: PfDHODH enzyme, DCIP absorbance 600 nm; higher = more signal, called active from +8 up or from −8 down.
Dihydroorotate dehydrogenase (quinone), mitochondrial (Plasmodium falciparum (isolate 3D7)), sequence (Q08210 whole entry, looked up): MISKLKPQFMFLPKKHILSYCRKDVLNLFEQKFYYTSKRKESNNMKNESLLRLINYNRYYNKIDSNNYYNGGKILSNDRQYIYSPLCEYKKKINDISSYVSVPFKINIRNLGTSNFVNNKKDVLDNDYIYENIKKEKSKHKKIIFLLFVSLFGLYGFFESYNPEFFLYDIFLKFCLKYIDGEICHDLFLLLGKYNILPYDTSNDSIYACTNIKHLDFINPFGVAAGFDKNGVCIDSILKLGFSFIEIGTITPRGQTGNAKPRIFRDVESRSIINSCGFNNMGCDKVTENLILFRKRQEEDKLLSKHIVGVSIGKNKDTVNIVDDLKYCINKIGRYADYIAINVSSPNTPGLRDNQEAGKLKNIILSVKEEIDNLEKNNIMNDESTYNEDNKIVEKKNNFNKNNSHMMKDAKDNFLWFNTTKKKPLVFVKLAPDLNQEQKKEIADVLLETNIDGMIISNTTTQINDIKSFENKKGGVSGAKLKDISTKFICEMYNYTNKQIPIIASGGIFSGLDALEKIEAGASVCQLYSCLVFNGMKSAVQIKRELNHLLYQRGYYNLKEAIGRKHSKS

The nature of test [15]: inhibition of PAO1 biofilm formation – strain PAO1, LB-PBS medium, absorbance 600 nm, primary screen (AID 1176). Also: test concentration not given here. The conditions noted are these: P. aeruginosa PAO1 growth/biofilm, A600, 12 h; higher = more signal.
Test [16] in a line: growth modulation of vineyard yeast isolate – strain RM11-1a, OD600, basal, 24 h, primary screen (AID 1177).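 Also: cultures grown under basal conditions with no added stressor; test concentration not given here.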 The note with it: S. cerevisiae RM11-1a growth, OD600, 24 h; higher = more signal, called active from +8 up or from −8 down.
The nature of test [17]: growth of efflux-deficient E. coli DRC39 – strain DRC39, OD650, 24 h, E. coli filamentation inducers, primary screen (AID 1178).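 Also: growth measured as culture turbidity by optical density at 650 nm; test concentration not given here.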 The conditions noted are these: E. coli DRC39 acrAB, higher = more signal, called active from +8 up or from −8 down.
A short description of test [18]: growth of efflux-deficient E. coli DRC39 – strain DRC39, OD650, 48 h, E. coli filamentation inducers, primary screen (AID 1179).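 Also: screen aims at cell division blockers that make cells filament.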 The note with it: E. coli DRC39 delta-acrAB growth, higher = more signal, called active from +8 up or from −8 down.
A short description of test [19]: viability profiling in RPMI8226 myeloma cells – cell-based, resazurin fluorescence, basal, 24 h, PK04 Diversity Set, profiling panel (AID 1180).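 Also: RPMI8826 multiple myeloma cell line at 5000 cells per well; test concentration not given here.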 The note with it: higher = more signal.
The target of test [20] is E3 ubiquitin-protein ligase XIAP (Homo sapiens) (UniProt P98170). Kind of test: small molecules binding XIAP protein – biophysical, small-molecule microarray, fluorescence 635 nm, primary screen (AID 1181).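 Also: score merges 667 nm emission and signal to noise over triplicate slides.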 The note with it: higher = more signal.
E3 ubiquitin-protein ligase XIAP (Homo sapiens), sequence (P98170 whole entry, looked up): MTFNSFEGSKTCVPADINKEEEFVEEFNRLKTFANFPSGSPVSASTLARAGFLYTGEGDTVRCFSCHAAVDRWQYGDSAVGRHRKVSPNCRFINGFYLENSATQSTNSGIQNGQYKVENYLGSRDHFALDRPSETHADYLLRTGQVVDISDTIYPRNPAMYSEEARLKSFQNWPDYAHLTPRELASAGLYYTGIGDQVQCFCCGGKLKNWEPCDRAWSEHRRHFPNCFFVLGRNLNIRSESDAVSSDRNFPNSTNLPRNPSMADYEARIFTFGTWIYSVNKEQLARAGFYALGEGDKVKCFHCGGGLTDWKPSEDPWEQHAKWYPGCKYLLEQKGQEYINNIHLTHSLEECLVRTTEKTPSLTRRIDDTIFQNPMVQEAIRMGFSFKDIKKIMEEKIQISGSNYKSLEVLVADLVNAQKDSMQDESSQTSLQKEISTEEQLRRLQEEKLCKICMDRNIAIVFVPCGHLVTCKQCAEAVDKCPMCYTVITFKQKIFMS

Molecules are shown by their SMILES. Calls of active or inactive are those of the source. Unless noted, no rule for the calls is given here.

Regarding `NCCCC[C@@H]1NC(=O)[C@H]2C[C@@H](C(=O)NCc3ccc(F)cc3)[C@@H](c3cccc(OCCO)c3)N2C1=O`, the z-score is 0.172 in test [1]; -0.716 in test [2]; 1.13 in [3]; -0.893 in test [4]; -0.259 in [5]; -2.23 in [6]. Moreover, the z-score in [7] was 0.13 (inactive); in [8] it was -0.968; in [9] it was -0.894; in test [10], 0.858 (inactive); in test [11], -1.49; in [12] it was -0.956 (inactive). In addition, the z-score in test [13] is 0.646 (inactive); in test [15], 0.379 (inactive); in test [16], 1.57 (inactive); in test [17], 0.71 (inactive); in test [18] it was 0.896 (inactive); in test [19], 1.04. Moreover, the composite z-score in test [14] is 0.22 (inactive); in [20] it was -0.271.
For `C=CCN1C(=O)[C@]2(O[C@H](CCn3cc([C@H](O)c4ccccc4)nn3)[C@@H]([Si](C)(C)c3ccc(OC)cc3)[C@@H]2C)c2cc(N3C(=O)c4cccc5cccc3c45)ccc21`, the z-score in [1] was -0.133; in test [2], -0.363; in [3] it was -3.33; in test [4], -1.4; in [5], -4.46; in [6], 2.24. For the same molecule, the z-score was 1.19 (inactive) in test [7]; -1.02 in [8]; -1.33 in [9]; -1.7 (inactive) in test [10]; -1.1 in [11]; 0.0523 (inactive) in test [12]. Besides, the z-score was -2.78 (inactive) in [13]; 1.69 (inactive) in [15]; 0.88 (inactive) in test [16]; 0.908 (inactive) in test [17]; 0.591 (inactive) in test [18]; -3.61 in test [19]. Further, the composite z-score was 0.739 (inactive) in [14] and 0.0435 in [20].
`C[C@H]1C2[C@H](Cc3ccccc3)NC(=O)[C@]23C(=O)NCC(=O)N2CCC[C@H]2C(=O)NC/C=C\C/C=C/C3[C@@H]2O[C@]12C` (stereo not given in full): the z-score in [1] was 0.379; in test [2] it was 0.491; in test [3] it was 0.409; in [4], 0.163; in test [5] it was -0.547; in test [6] it was -0.324. Also, the z-score was 0.0628 (inactive) in test [7]; -1.03 in [8]; 0.227 in [9]; 0.87 (inactive) in [10]; 0.825 in test [11]; -1.82 (inactive) in test [12]. The z-score in [13] is 0.741 (inactive); in [15] it was -0.14 (inactive); in [16] it was -0.939 (inactive); in test [17], 1.02 (inactive); in test [18] it was 0.741 (inactive); in test [19], 1.05. The composite z-score was -0.173 (inactive) in test [14] and -0.258 in test [20].
For `CCCC[C@@H]1C[C@H]1[C@@H](NC(=O)c1ccc(C(F)(F)F)cc1)c1ccc(C(=O)OC)cc1`, the z-score in test [1] was -0.844; in test [2], -0.55; in [3], -1.33; in test [4] it was -1.97; in test [5] it was -1.73; in test [6], -0.84. The z-score in test [7] was 0.282 (inactive); in test [8], -0.167; in test [9] it was -1.72; in test [10], 0.312 (inactive); in test [11], 1.51; in test [12] it was 0.146 (inactive). In addition, the z-score in test [13] is 0.444 (inactive); in test [15], 1.02 (inactive); in test [16], 1.02 (inactive); in test [17], 0.909 (inactive); in test [18], 0.787 (inactive); in test [19] it was 0.971. Also, the composite z-score in [14] was -0.0667 (inactive); in test [20], 0.209.
Take `CCOC(=O)C1=C[C@@H](C(C)(C)C)N(S(=O)(=O)c2ccc(C)cc2)[C@H]1c1ccccc1Cl`: the z-score is -0.917 in [1]; -1.16 in test [2]; -1.81 in [3]; -0.991 in test [4]; -1.2 in test [5]; 3.95 in [6]. The z-score was 0.147 (inactive) in [7]; -0.822 in test [8]; -0.863 in test [9]; 0.772 (inactive) in [10]; -0.421 in [11]; 1.51 (inactive) in [12]. The z-score in test [13] was -0.763 (inactive); in test [15], 0.188 (inactive); in test [16], 1.73 (inactive); in test [17] it was -0.544 (inactive); in test [18], -0.468 (inactive); in test [19] it was -1.74. Besides, the figures for the composite z-score in [14] and in test [20] were 0.0477 (inactive) and 0.227, respectively.
With `CC(=O)NCCCC[C@@H]1NC(=O)[C@H]2C[C@@H](C(=O)NCCCCCC[N+](C)(C)C)[C@@H](c3ccc(O)cc3)N2C1=O`, the z-score in [1] is -0.74; in [2], 0.234; in [3], -1.22; in test [4] it was -0.0244; in test [5] it was 0.512; in [6], -0.896. For the same molecule, the z-score in test [7] is 0.217 (inactive); in test [8], 0.0883; in [9], -0.251; in test [10] it was 0.615 (inactive); in test [11] it was 0.387; in test [12], -0.0177 (inactive). The z-score in test [13] is 0.319 (inactive); in [15] it was 0.519 (inactive); in test [16], -0.533 (inactive); in [17], -0.04 (inactive); in [18] it was -0.63 (inactive); in [19], -0.0771. Also, the composite z-score in [14] was -1.03 (inactive); in test [20] it was -0.0062.
Take `CN1C(=O)C2C=CC(C(O)c3ccc(-c4ccccc4)s3)N(Nc3ccccc3)C2C1=O` (stereo not given): the z-score in test [1] was -0.485; in [2], -1.2; in test [3], -0.99; in test [4], -0.467; in test [5] it was -1.64; in test [6], -1.44. In addition, the z-score in test [7] was -0.896 (inactive); in test [8], -0.364; in [9] it was -0.138; in test [10], -0.086 (inactive); in test [11], -0.208; in test [12], -1.02 (inactive). Besides, the z-score is -1.03 (inactive) in [13]; 1.6 (inactive) in test [15]; 0.0727 (inactive) in test [16]; 0.243 (inactive) in test [17]; -0.0198 (inactive) in test [18]; -0.985 in [19]. In addition, the composite z-score in [14] was 0.71 (inactive); in test [20], 0.148.
For `CCCCC=C[C@@H](NC(=O)c1ccc(C(F)(F)F)cc1)c1ccccc1`, the z-score in [1] was -1.13; in [2] it was -1.28; in test [3], -0.63; in [4] it was -0.978; in test [5], -2.53; in [6] it was -1.65. In addition, the z-score is -1.12 (inactive) in [7]; -0.169 in [8]; -1.27 in [9]; 2.14 (inactive) in test [10]; 1.64 in test [11]; -0.118 (inactive) in test [12]. In addition, the z-score in test [13] is 0.423 (inactive); in test [15], -0.222 (inactive); in test [16], 0.562 (inactive); in [17] it was -0.244 (inactive); in test [18] it was 0.291 (inactive); in test [19], 1.1. Besides, the composite z-score in [14] is -0.101 (inactive); in test [20] it was 0.0699.

These data come from PubChem BioAssay.
